TRHR agonist: activates the human TRH receptor; AID 493084; activation, % at 2 µM; 360,000 compounds, 0.18% hits; TRHR cells, calcium flux fluo-8, FDSS agonist mode; also: 0% is about no effect
Target sequence (P34981 whole entry, looked up): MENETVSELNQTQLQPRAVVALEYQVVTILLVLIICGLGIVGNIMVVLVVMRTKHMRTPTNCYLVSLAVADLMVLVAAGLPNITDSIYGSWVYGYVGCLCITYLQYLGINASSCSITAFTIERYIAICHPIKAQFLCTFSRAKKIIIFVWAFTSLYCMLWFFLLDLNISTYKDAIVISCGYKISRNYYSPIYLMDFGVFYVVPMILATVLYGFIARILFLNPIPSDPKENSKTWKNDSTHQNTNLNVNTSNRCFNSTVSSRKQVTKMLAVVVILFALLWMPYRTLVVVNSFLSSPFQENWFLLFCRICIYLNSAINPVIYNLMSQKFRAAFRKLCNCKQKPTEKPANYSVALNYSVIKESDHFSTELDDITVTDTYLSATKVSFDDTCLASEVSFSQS
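Agonist-mode FDSS calcium read (Ex 480/Em 530, 1 s cycles) in 1536-well TRHR cells with fluo-8 dye, after 10-cycle baseline and 23 nL compound addition; TRH at EC20 (10 nM final) added afterwards for the enhancer phase.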
D1 PAM: human D1 dopamine receptor positive modulation; P21728; HEK293 TREx D1 cells, calcium flux, dopamine EC20 potentiation; potentiation, % at 10 µM; 360,000 compounds, 0.036% hits; AID 504651; in the data active = potentiation above about 30%; also: 0% is about no effect
D1 agonist: activates the human D1 dopamine receptor; P21728; HEK293 T-REx D1 cells, calcium flux, agonist mode; activation, % at 2 µM; 360,000 compounds, 1% hits; also: 0% is about no effect
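Agonism was scored from calcium flux recorded over 180 s (1 read/s) after pintool compound addition, following a 10-cycle baseline. Cells were inducible force-coupled HEK293 TREx D1, plated overnight at 30 C and loaded with no-wash calcium dye.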
TRHR PAM: TRH receptor (human) allosteric enhancement | P34981 | TRHR cells, fluo-8 calcium fluorescence, EC20 TRH enhancement | enhancement, % at 2 µM | 360,000 compounds, 0.66% hits | AID 493056; in the data active = enhancement above about 30%; also: 0% is about no effect
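Enhancer read-out: after compound pinning and an initial kinetic agonist-mode read, an EC20 of TRH (10 nM final) was injected and fluo-8 calcium signal (Ex 480/Em 530) followed at 1 s/cycle for 100 cycles in TRHR-expressing cells.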
D1 antagonist: antagonists of human D1 dopamine receptor | P21728 | HEK293 TREx D1 cells, calcium flux, dopamine EC80; hits give low values | activity change, negative = inhibition, % at 10 µM | 360,000 compounds, 3.2% hits; in the data active = activity change below about -30%; also: % is scaled to controls: 0 for no effect and ±100 for the full control effect
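Calcium flux readout: force-coupled, inducible Hek293 Trex D1 line, cells induced overnight at 30 C with tetracycline, dye-loaded 30–90 min at RT. Antagonism scored against EC80 dopamine challenge given 180 s after compound.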
* marks the source's active call; other numbers are inactive results; ! = not confirmed by another sample. The list is not random: actives were taken first. Their share in the collection is about 4.7%. Rule as the data show it, unless noted: active = activation above about 30%; inactive = the rest.

SMILES | TRHR agonist | D1 PAM | D1 agonist | TRHR PAM | D1 antagonist
Cc1ccc(CNC(=O)c2ccc3c(=O)c(O)c(-c4ccc(C)cc4)[nH]c3c2)cc1 | 5 | -8 | 8 | -1 | -41*
O=C(Nc1nnc(S(=O)(=O)N2CCCCCC2)s1)c1ccccc1Cl | 1 | -7 | 8 | 0 | -41*!
O=C(CSc1nnc(-c2cccc(Br)c2)o1)N1CCOCC1 | -1 | -2 | 4 | 31* | -8
Nc1nc2ccccc2n1CCOc1ccc(Cl)cc1 | 1 | -15 | 11 | 9 | -4
COC(=O)Cn1c(CN(C)Cc2ccccc2)nc2c1c(=O)n(C)c(=O)n2C | 0 | 4 | 1 | -4 | 0
COc1cccc(CNC(=O)c2ccc(C)c(NC3=NC4CS(=O)(=O)CC4S3)c2)c1 (centres undefined) | 0 | 1 | 2 | 1 | -32*
CCc1cc2c(NCC3CCCO3)ncnc2s1 (centres undefined) | 0 | -6 | 5 | -3 | -3
Cc1cc(C)cc(C(=O)n2nc(C)c(S(=O)(=O)N3CCCCCC3)c2C)c1 | 0 | 0 | 2 | 7 | -15
CCOC(=O)c1ccc(NC(=O)C(C)N(c2ccc(OCC)cc2)S(C)(=O)=O)cc1 (centres undefined) | 2 | -3 | 4 | 2 | 4
CC1=C(C(=O)N2CCN(c3cccc(Cl)c3)CC2)C2(CCCCC2)OC1=O | 0 | -1 | 0 | 1 | 2
CCc1ccccc1NC(=O)CSc1nc2ncccc2o1 | 0 | -5 | 0 | -6 | 2
CN(C1CCS(=O)(=O)C1)S(=O)(=O)c1ccccc1 (centres undefined) | -1 | -1 | 0 | 30* | -29
CCOC(=O)c1cc(-c2ccc(OC)cc2)n(CCC(=O)Nc2nc3ccc(OCC)cc3s2)c1C | 0 | -2 | 2 | 6 | 1
CN1CCN(C(=O)C2=C[C@H](c3coc4ccccc4c3=O)C[C@H](OCc3ccc(CO)cc3)O2)CC1 | 0 | 34* | -3 | -8 | -20
CC1(c2ccc(OC(F)F)cc2)NC(=O)N(CC(=O)NC2CCCCC2)C1=O (centres undefined) | 1 | 6 | 9 | 1 | 12
CC(C)NC(=O)CNc1ccc(C(F)(F)F)cc1[N+](=O)[O-] | 0 | -14 | 2 | 0 | -30*
CCOC(=O)c1cc(-c2ccccc2)n(CCCC(=O)Nc2ccc(C)c(C)c2)c1C | 1 | -9 | 6 | 0 | -48*
CC(=O)Nc1ccc(/C=C(\C#N)C(=O)NCc2ccccc2)cc1 | 0 | -2 | 0 | -1 | -7
COc1ccccc1-c1noc(-c2ccc(N(C)Cc3ccccc3)c([N+](=O)[O-])c2)n1 | 0 | 0 | 4 | -3 | 10
COc1ccc(Cn2c(=O)c3oc4ccccc4c3n(Cc3ccccc3)c2=O)cc1 | 0 | -1 | 2 | 35* | -4
O=C(CCSc1ccc(F)cc1)Nc1ccc(-n2cnnn2)cc1 | 0 | -13 | 15 | 1 | -40*
N#C/C(=C\c1ccc(N2CCOCC2)c([N+](=O)[O-])c1)c1nc2ccccc2[nH]1 | 0 | -7 | 1 | -5 | -26
O=C(N/N=C/c1ccncc1)c1cc2c(ccc3ccccc32)o1 | -1 | 0 | 2 | -10 | -32*
Cn1c(=O)c2c(nc(CN3CCN(C(=O)c4ccco4)CC3)n2CCc2ccccc2)n(C)c1=O | -1 | 2 | 0 | -1 | -74*
COc1cccc(-n2c(=O)c3cc(OC)c(OC)cc3n(CC(=O)Nc3ccc(F)cc3)c2=O)c1 | 0 | -1 | 0 | 0 | -15
SMILES | TRHR agonist | D1 PAM | D1 agonist | TRHR PAM | D1 antagonist
COCCCNC(=O)c1ccc(Cn2c(SCc3cccc(C)c3)nc3cccnc32)cc1 | 0 | -1 | -1 | 1 | 9
CN1C(=O)C(C)(C)c2cc(S(=O)(=O)NCc3ccc(C(=O)Nc4ccc(Cl)cc4)cc3)ccc21 | 1 | -2 | 6 | 5 | -8
Fc1ccc(-n2c(=S)[nH]c3cccnc32)cc1 | 0 | -6 | -2 | 6 | -33*
COc1ccc(CC2(CO)CCN(S(=O)(=O)c3sccc3C)CC2)cc1 | 0 | -6 | 32* | -5 | -14
CCN(CC1COc2ccccc2O1)S(=O)(=O)c1ccc(C)cc1 (centres undefined) | 1 | -4 | 10 | -1 | -33*
O=C(Cc1csc(-c2ccc(F)cc2)n1)Nc1cccc(S(=O)(=O)NC2=NCCC2)c1 | 0 | -15 | 1 | 8 | -30*
COc1cc(NC(=O)c2ccno2)cc(C(=O)Nc2cccc(C(F)(F)F)c2)c1 | 0 | -2 | 20 | 4 | -21
CCCn1c(=N)n(CC(O)COc2ccc(C)cc2)c2ccccc21 (centres undefined) | 0 | 1 | 11 | -2 | 10
O=C(Cn1ccc2ccccc2c1=O)N1CCN(Cc2ccc3c(c2)OCO3)CC1 | 0 | -4 | -1 | 4 | -57*
Cc1ccc(C)c(Oc2nc3c(c(=O)n(C)c(=O)n3C)n2Cc2ccccc2)c1 | -1 | 2 | 2 | 5 | 19

Source: PubChem
